Tests used:
[1] = molecular target: 5'-AMP-activated protein kinase catalytic subunit alpha-2 (Homo sapiens) (UniProt P54646); settings: at 1 µM
[2] = molecular target: T1, NUAK family SNF1-like kinase 1 (Homo sapiens) (UniProt O60285); settings: at 0.1 µM
T1 sequence (whole entry): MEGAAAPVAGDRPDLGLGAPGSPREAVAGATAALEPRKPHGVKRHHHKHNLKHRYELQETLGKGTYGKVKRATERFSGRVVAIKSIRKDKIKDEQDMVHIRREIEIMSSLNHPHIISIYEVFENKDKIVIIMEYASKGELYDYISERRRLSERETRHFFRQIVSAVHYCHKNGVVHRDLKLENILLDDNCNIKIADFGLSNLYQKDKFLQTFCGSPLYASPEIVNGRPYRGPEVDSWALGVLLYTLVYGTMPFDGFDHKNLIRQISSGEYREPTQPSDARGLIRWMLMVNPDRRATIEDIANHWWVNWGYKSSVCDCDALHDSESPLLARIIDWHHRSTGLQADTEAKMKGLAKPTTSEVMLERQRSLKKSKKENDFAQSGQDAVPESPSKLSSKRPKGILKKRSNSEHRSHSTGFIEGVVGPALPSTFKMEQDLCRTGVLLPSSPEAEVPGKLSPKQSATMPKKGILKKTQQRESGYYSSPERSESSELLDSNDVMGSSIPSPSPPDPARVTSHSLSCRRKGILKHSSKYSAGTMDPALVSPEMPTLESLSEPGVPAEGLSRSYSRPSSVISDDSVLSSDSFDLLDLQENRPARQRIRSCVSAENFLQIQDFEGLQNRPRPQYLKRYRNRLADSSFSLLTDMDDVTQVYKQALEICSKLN

[3] = molecular target: T1, NUAK family SNF1-like kinase 1 (Homo sapiens); settings: at 1 µM
[4] = molecular target: T2, Serine/threonine-protein kinase BRSK1 (Homo sapiens) (UniProt Q8TDC3); settings: at 0.1 µM
T2 sequence (whole entry): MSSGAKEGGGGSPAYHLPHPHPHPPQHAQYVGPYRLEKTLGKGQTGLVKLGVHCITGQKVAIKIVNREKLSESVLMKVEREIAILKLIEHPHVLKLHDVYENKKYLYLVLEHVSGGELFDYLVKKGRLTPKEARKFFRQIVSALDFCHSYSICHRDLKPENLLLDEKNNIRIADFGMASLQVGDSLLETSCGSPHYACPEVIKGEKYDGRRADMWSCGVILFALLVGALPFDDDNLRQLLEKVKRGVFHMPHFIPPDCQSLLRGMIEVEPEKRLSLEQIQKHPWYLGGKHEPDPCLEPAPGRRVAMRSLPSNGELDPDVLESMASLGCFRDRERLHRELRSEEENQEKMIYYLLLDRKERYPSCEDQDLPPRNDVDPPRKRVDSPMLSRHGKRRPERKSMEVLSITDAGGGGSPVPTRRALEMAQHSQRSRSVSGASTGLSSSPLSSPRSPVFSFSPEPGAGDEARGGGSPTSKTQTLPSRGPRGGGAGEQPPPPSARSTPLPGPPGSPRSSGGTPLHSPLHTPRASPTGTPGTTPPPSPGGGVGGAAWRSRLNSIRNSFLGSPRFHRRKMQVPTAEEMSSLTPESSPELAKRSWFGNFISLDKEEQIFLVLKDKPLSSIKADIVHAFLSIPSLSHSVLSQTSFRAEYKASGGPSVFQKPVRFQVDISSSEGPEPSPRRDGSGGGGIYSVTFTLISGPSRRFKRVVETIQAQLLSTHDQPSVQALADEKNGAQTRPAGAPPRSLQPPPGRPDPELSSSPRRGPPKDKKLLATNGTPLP

[5] = molecular target: T2, Serine/threonine-protein kinase BRSK1 (Homo sapiens); settings: at 1 µM
[6] = molecular target: T3, Serine/threonine-protein kinase BRSK2 (Homo sapiens) (UniProt Q8IWQ3); settings: at 0.1 µM
T3 sequence (whole entry): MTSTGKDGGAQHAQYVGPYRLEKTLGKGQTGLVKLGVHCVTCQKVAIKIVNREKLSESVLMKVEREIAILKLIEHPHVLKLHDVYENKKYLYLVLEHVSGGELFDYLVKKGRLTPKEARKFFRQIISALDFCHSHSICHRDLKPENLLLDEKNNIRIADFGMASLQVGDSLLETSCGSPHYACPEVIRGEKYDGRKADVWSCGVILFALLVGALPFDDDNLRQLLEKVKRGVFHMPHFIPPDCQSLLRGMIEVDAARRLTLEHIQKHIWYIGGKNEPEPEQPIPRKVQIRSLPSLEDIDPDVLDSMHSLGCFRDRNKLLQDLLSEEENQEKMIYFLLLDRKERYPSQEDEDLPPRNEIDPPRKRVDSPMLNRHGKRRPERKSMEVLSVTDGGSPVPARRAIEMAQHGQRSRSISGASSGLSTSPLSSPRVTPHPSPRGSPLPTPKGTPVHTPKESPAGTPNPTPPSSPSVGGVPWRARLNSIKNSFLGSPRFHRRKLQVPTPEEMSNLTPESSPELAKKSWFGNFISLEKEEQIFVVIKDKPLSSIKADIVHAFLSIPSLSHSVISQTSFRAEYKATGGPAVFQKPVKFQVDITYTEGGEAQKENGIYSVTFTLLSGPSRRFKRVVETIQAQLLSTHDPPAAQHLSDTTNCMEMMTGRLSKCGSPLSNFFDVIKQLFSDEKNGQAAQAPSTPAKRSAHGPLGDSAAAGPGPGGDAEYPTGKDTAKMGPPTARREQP

[7] = molecular target: T3, Serine/threonine-protein kinase BRSK2 (Homo sapiens); settings: at 1 µM
[8] = molecular target: Calcium/calmodulin-dependent protein kinase type 1D (Homo sapiens) (UniProt Q8IU85); settings: at 0.1 µM
[9] = molecular target: Calcium/calmodulin-dependent protein kinase type 1D (Homo sapiens) (UniProt Q8IU85); settings: at 1 µM
[10] = molecular target: Calcium/calmodulin-dependent protein kinase type II subunit alpha (Homo sapiens) (UniProt Q9UQM7); settings: at 0.1 µM
[11] = molecular target: Calcium/calmodulin-dependent protein kinase type II subunit alpha (Homo sapiens) (UniProt Q9UQM7); settings: at 1 µM
[12] = molecular target: Calcium/calmodulin-dependent protein kinase type II subunit delta (Homo sapiens) (UniProt Q13557); settings: at 0.1 µM
[13] = molecular target: Calcium/calmodulin-dependent protein kinase type II subunit delta (Homo sapiens) (UniProt Q13557); settings: at 1 µM
[14] = molecular target: T4, Calcium/calmodulin-dependent protein kinase type IV (Homo sapiens) (UniProt Q16566); settings: at 0.1 µM
T4 sequence (whole entry): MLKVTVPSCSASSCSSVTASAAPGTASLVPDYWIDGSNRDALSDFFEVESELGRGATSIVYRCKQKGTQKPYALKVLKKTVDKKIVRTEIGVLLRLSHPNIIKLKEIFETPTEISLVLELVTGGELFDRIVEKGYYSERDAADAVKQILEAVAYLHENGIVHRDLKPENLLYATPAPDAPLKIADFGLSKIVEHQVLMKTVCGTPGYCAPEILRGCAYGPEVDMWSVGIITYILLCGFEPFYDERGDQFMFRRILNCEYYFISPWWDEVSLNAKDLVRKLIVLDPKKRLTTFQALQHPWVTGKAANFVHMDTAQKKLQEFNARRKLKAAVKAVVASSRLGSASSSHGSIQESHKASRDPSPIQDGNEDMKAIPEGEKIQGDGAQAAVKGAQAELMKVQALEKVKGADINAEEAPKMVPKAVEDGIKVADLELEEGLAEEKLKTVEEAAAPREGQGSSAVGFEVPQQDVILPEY

[15] = molecular target: T4, Calcium/calmodulin-dependent protein kinase type IV (Homo sapiens); settings: at 1 µM
[16] = molecular target: T5, Serine/threonine-protein kinase Chk1 (Homo sapiens) (UniProt O14757); settings: at 0.1 µM
T5 sequence (whole entry): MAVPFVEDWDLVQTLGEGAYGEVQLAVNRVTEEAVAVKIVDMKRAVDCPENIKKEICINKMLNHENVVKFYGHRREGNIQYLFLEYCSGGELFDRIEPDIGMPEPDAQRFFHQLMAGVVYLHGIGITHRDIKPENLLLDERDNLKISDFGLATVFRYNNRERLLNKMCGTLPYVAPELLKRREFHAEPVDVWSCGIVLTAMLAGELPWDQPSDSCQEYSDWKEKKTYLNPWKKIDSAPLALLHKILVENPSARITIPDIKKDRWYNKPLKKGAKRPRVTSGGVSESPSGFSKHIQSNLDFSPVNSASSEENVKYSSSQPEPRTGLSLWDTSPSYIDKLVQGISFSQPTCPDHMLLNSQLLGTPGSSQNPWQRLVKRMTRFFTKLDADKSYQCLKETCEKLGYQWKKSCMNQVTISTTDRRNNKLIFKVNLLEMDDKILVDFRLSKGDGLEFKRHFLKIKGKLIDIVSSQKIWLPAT

[17] = molecular target: T5, Serine/threonine-protein kinase Chk1 (Homo sapiens); settings: at 1 µM
[18] = molecular target: Serine/threonine-protein kinase Chk2 (Homo sapiens) (UniProt O96017); settings: at 0.1 µM
[19] = molecular target: Serine/threonine-protein kinase Chk2 (Homo sapiens) (UniProt O96017); settings: at 1 µM
[20] = molecular target: Death-associated protein kinase 1 (Homo sapiens) (UniProt P53355); settings: at 0.1 µM;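 also: reported figure is the mean inhibition of DAPK1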
Sequence of Death-associated protein kinase 1 (Homo sapiens) (P53355 whole entry, looked up): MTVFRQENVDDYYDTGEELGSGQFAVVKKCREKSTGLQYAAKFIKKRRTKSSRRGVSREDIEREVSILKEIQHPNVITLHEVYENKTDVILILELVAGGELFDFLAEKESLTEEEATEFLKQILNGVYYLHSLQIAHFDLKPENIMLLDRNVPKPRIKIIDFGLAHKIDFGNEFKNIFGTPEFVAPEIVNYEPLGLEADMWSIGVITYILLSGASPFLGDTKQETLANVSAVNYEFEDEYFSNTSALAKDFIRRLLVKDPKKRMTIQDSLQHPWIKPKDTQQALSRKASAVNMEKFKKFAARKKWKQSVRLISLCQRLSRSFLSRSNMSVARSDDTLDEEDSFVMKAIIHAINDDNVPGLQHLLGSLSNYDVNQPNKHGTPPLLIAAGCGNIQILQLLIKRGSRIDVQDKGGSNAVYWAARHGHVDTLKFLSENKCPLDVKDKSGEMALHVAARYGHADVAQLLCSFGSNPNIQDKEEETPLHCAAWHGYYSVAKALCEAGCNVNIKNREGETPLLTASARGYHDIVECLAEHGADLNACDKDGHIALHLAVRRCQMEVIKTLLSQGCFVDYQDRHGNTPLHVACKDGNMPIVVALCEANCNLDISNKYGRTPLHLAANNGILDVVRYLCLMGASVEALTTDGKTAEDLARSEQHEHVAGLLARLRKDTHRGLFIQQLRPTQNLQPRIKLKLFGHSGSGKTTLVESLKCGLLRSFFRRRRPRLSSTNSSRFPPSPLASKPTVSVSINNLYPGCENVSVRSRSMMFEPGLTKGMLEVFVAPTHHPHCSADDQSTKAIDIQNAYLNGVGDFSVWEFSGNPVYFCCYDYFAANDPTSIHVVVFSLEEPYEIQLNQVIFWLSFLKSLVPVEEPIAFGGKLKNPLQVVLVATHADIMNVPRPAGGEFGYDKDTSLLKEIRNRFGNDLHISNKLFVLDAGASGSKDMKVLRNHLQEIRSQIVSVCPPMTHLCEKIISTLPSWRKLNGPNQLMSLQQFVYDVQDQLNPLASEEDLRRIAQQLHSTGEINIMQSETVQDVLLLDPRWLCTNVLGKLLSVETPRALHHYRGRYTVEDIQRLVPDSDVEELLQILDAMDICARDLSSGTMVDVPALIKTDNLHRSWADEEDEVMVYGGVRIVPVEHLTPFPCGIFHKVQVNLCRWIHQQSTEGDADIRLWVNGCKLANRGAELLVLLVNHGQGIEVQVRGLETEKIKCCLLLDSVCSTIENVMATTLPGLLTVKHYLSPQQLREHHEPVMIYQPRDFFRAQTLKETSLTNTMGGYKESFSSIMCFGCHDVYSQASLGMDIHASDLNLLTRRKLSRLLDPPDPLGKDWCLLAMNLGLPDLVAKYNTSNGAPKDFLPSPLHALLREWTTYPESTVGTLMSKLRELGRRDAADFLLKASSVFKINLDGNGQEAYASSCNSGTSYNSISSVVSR

Sequence of Calcium/calmodulin-dependent protein kinase type II subunit alpha (Homo sapiens) (Q9UQM7 whole entry): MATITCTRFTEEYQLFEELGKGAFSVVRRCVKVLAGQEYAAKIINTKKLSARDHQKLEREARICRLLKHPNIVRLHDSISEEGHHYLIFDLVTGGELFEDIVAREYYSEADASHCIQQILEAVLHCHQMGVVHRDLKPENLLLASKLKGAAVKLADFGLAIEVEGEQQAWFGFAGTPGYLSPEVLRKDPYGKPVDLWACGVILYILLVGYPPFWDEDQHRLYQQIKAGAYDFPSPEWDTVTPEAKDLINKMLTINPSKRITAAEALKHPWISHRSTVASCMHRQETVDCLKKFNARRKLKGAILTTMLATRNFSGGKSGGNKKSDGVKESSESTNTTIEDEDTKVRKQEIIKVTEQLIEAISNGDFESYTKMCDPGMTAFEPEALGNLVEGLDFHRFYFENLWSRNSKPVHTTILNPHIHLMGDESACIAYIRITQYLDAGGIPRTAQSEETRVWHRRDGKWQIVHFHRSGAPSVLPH
Sequence of Calcium/calmodulin-dependent protein kinase type 1D (Homo sapiens) (Q8IU85 whole entry, looked up): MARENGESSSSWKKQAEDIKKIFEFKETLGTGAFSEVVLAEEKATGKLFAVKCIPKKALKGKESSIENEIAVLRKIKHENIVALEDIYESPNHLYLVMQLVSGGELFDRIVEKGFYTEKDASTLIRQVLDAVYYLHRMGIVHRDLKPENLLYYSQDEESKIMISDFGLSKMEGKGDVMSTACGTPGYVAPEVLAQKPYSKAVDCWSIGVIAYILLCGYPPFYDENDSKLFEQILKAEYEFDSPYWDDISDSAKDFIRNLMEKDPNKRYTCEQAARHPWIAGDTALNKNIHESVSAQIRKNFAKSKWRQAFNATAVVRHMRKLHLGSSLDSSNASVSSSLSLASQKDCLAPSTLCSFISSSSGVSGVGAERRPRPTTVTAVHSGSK
Sequence of 5'-AMP-activated protein kinase catalytic subunit alpha-2 (Homo sapiens) (P54646 whole entry, looked up): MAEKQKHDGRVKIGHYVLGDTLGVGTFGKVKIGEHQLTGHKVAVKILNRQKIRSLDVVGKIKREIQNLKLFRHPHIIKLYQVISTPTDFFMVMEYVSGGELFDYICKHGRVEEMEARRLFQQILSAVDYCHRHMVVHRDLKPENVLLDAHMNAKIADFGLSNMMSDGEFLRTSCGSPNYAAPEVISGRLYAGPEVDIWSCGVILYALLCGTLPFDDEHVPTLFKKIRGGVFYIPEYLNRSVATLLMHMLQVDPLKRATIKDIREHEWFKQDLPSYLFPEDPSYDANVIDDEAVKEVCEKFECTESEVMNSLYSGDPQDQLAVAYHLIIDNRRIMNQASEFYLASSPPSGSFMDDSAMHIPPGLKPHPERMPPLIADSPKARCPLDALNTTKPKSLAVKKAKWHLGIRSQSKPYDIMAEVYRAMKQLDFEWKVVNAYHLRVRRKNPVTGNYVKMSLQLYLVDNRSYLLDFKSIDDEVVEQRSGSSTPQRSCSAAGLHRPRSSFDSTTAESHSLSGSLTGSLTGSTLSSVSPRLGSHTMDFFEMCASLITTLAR
Sequence of Calcium/calmodulin-dependent protein kinase type II subunit delta (Homo sapiens) (Q13557 whole entry): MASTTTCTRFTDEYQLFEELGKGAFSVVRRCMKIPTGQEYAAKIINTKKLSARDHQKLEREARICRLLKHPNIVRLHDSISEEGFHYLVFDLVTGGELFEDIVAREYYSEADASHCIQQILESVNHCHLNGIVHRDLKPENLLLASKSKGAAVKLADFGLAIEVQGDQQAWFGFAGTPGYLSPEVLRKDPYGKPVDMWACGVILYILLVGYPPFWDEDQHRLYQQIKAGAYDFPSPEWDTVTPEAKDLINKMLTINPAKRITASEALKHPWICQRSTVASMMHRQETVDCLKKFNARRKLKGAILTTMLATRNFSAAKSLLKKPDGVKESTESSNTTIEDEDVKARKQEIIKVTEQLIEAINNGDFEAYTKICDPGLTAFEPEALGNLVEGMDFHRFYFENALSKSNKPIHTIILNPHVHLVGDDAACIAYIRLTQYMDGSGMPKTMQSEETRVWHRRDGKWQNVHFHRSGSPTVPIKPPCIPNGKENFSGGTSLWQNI
Sequence of Serine/threonine-protein kinase Chk2 (Homo sapiens) (O96017 whole entry): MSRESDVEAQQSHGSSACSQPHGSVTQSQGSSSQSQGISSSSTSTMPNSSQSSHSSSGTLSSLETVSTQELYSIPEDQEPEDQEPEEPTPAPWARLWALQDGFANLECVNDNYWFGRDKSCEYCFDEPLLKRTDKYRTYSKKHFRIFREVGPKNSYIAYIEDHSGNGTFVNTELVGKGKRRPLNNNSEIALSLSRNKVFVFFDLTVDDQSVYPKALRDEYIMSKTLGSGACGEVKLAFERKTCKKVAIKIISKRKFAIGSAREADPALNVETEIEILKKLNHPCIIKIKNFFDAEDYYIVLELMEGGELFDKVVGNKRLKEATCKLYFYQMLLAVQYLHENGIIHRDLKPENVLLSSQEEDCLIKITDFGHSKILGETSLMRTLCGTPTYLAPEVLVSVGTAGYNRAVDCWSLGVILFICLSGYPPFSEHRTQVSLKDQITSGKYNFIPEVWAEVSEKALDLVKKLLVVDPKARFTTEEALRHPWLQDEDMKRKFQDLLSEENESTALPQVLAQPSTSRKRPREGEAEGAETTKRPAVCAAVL

Structure (SMILES)	inhibition [1]	inhibition [2]	inhibition [3]	inhibition [4]	inhibition [5]	inhibition [6]	inhibition [7]	inhibition [8]	inhibition [9]	inhibition [10]	inhibition [11]	inhibition [12]	inhibition [13]	inhibition [14]	inhibition [15]	inhibition [16]	inhibition [17]	inhibition [18]	inhibition [19]	inhibition [20]
Cc1ccc2c(-c3ccnc(Nc4ccccc4)n3)c(-c3ccc(F)cc3)nn2n1	3.36%	1.74%	6.31%	1.47%	1.77%	1.27%	0.62%	0.93%	1.34%	4.27%	4.16%	3.9%	4.15%	-0.02%	1.87%	2.71%	4.19%	2.15%	2.4%	3.42%
CCCN(CCS(C)(=O)=O)Cc1ccc(-c2ccc3ncnc(Nc4ccc(OCc5cccc(F)c5)c(Cl)c4)c3c2)o1	2.91%	-7.52%	4.57%	1.22%	3.8%	1.68%	7.08%	0.15%	1.73%	0.86%	0.76%	1.58%	1.84%	1.01%	2.17%	7.57%	6.58%	5.44%	6.1%	8.24%
Cc1cccc(Nc2ncc(-c3ccccc3)o2)c1	6.16%	2.69%	19.2%	0.14%	0.64%	1.19%	4.26%	1.45%	3.78%	4.05%	7.1%	4.42%	6.85%	1.87%	4.2%	4.59%	6.26%	3.02%	6.44%	5.26%
Fc1ccc(-c2nn3ncccc3c2-c2ccnc(Nc3ccc4c(c3)OCCO4)n2)cc1	4.39%	-3.69%	-0.79%	0.48%	-0.53%	0.21%	-0.44%	-0.07%	8.91%	3.81%	4.05%	3.8%	5.51%	0.98%	1.52%	1.26%	-1.02%	3.9%	5.77%	0.23%
CCNC(=O)O[C@H]1CN[C@H](C#Cc2cc3ncnc(Nc4ccc(OCc5cccc(F)c5)c(Cl)c4)c3s2)C1	4.45%	1.68%	6.34%	0.67%	2.32%	2.25%	1.26%	1.21%	2.24%	3.45%	3.02%	3.6%	4.34%	2.5%	2.5%	3.99%	2.84%	2.23%	2.55%	3.17%
COC(=O)Nc1nc2ccc(S(=O)(=O)c3ccc(NC(=O)Nc4cc(C(F)(F)F)ccc4F)cc3)cc2[nH]1	3.39%	3.25%	4.84%	3.17%	4.39%	2.33%	2.89%	0.42%	1.45%	3.34%	3.22%	3.61%	3.6%	-0.05%	0.07%	1.24%	3.43%	1.62%	1.94%	3.73%
COc1ccc(-c2cc3c(N)ncnc3o2)cc1	-2.04%	2.2%	2.41%	-0.42%	-0.34%	0.68%	1.73%	1.05%	2.96%	-1.62%	-0.48%	-0.8%	-0.85%	0.63%	-1.72%	0.13%	2.78%	-1.09%	3.25%	-1.84%
